VLA-4 inh: inhibition in a human VLA-4 binding assay. P13612. VLA-4 expressing cells, ligand binding flow cytometry. inhibition, % (about 7 µM as worked out from the volumes in the protocol). 0.2% of 330,000 active. AID 2557; in the data active = inhibition above about 50%
MIN6 prolif: inducers of beta-cell replication in MIN6 cells; proliferation, % at 10 µM; MIN6 cells proliferation, ATPlite luminescence, 48 h; cells starved in 0.2% serum; 100% = growth in 10% serum; 0.29% of 330,000 active;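 active = compounds whose signal lies at least 3.5 SD above the mean of all wells on their plate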;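 also: 0% = DMSO-treated cells in low-serum medium and 100% = 10% serum control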
NRP1-CendR mod: modulators of CendR peptide binding to human neuropilin-1. O14786. FAM-RPARPAR peptide binding to NRP-1, fluorescence polarization. inhibition, % at 25 µM. 0.85% of 360,000 active. AID 602438;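 active = inhibition or corrected inhibition above about 18%, plus a signal ratio from 0.5 to 1.5, limit read from the data, passing the limit was not always enough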
APOBEC3G inh: APOBEC3G (human) deaminase inhibition | 0.28% of 330,000 active | inhibition, % at 20 µM | recombinant A3G, ssDNA deamination FAM/TAMRA fluorescence | Q9HC16;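 active = inhibition of at least 40% at 20 µM, with no more than 30% in the related APOBEC3A deaminase screen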;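 also: plate controls were DMSO wells with A3G for no effect and wells lacking A3G enzyme for full effect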
Target sequence (Q9HC16 whole entry, looked up): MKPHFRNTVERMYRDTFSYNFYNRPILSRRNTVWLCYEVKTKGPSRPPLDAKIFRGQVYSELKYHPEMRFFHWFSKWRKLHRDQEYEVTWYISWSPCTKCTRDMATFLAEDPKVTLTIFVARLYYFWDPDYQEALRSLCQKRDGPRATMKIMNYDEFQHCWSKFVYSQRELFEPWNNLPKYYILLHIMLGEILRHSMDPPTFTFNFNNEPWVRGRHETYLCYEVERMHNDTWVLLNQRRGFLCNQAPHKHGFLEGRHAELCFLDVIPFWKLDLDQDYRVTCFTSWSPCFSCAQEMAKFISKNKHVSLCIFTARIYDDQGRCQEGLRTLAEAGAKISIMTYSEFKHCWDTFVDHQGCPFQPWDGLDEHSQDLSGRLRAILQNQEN
A3A deaminase: blocks human APOBEC3A ssDNA deamination | recombinant A3A, FAM/TAMRA ssDNA deamination fluorescence | 0.41% of 330,000 active | inhibition, % at 20 µM | AID 493011 | P31941;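 active = at least 40% inhibition at 20 µM here, with at most 30% in a related deaminase screen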;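 also: plate controls were A3A with DMSO for no effect and wells lacking A3A enzyme for full effect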
Target sequence (P31941 whole entry, looked up): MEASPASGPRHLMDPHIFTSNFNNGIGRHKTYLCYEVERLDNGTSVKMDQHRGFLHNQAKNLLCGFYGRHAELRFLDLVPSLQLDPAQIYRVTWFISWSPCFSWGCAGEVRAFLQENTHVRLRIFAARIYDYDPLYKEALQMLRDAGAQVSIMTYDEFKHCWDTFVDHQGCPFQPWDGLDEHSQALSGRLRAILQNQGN
* = called active by the depositor; x = not tested or not shown. Compounds with a hit are over-represented: about 1.8% of the library has one in this group of screens.

SMILES	VLA-4 inh	MIN6 prolif	NRP1-CendR mod	APOBEC3G inh	A3A deaminase
COC(=O)C1N2C(=O)[C@@H](NC(=O)COc3ccccc3)[C@H]2SC1(C)C (some centres undefined)	-6	-4	31*	-11	-4
O=C1CCCN1CCCNC(=S)Nc1ccc(Cl)cc1Cl	-9	1	40*	-5	-3
Cc1ccc(OC(C)C(=O)Nc2ccccc2C(=O)N2CCN(C)CC2)cc1 (centres undefined)	-4	1	20*	-5	-1
COc1cccc(CNc2nc3cc(-c4ccc(OC)cc4C)sc3c(=O)n2C)c1	x	x	25*	x	x
CCOC(=O)[C@H]1[C@H]2COc3cc(OC)ccc3[C@@H]2N2C(=O)CN(Cc3ccco3)C(=O)[C@@]12C	1	6	10	-11	-2
CCC(C)(NC=O)C(=O)Nc1c(C)cccc1C (centres undefined)	7	1	26*	-4	0
CCN(CC)C(=O)c1[nH]cnc1C(=O)NCC(=O)OC(C)(C)C	-1	-4	4	-4	-2
CCOC(=O)Cc1csc(NC(=O)Nc2ccc(Cl)cc2)n1	0	-2	26*	-4	-6
Cc1oc2ccc(OCC(N)=O)cc2c1C(=O)OC(C)C	20	-1	28*	-4	-4
CC(=O)Nc1cccc(NC(=O)c2ccccc2OCc2c(C)noc2C)c1	4	2	-1	-7	-7
Cc1ccc(N2NC(=O)/C(=C/c3ccc(-c4ccc(Cl)c(C(=O)O)c4)o3)C2=O)cc1	10	0	-30	15	15
O=C1C=C(NCCc2cc(Br)c(O)c(Br)c2)C(=O)c2ncccc21	x	x	42*	x	x
CCOC(=O)C1=C(O)C(=O)N(c2ccccc2)C1c1cccc([N+](=O)[O-])c1 (centres undefined)	4	3	26*	-6	-5
Cc1ccc(N(C(=O)CCC(=O)Nc2cc(C)on2)C(C(=O)NC2CCCC2)c2cccs2)cc1 (centres undefined)	8	1	3	-5	-2
O=C(CS(=O)(=O)c1ccccc1)NC1CCCCC1	-2	1	-4	1	1
O=C(NCc1ccco1)c1nn2c(C(F)(F)F)cc(-c3cccs3)nc2c1Cl	4	-4	-18	5	5
COc1ccc([C@H]2CC(=O)C=C(c3ccc(C)c([N+](=O)[O-])c3)C2)cc1	12	-5	6	-4	0
Cc1cc(C)c(NC(=O)c2ccccc2CCc2ccccc2)c(C)c1	-23	1	-2	0	0
CCOC(=O)[C@H]1[C@H]2COc3ccc(OC)cc3[C@@H]2N2C(=O)c3ccc(C)cc3NC(=O)[C@@]12C	4	0	24*	-2	-1
C=CCn1c(CCNC(=O)c2ccc(Cl)c(Cl)c2)nnc1SCCOc1ccc(OC)cc1	-10	-5	26*	4	6
COc1ccc(-c2cc(C(F)(F)F)nc(SCC(=O)Nc3cc(C)on3)n2)cc1OC	4	-2	39*	-5	-2
O=C(Nc1ccc(Oc2ccccc2)nc1)C1CCN(Cc2cccc(F)c2)CC1	5	-4	27*	-7	-3
Cc1ccc(S(=O)(=O)N(CC(O)CN2CCCCC2)c2ccccc2)cc1 (centres undefined)	39	-3	-2	-2	0
CCOc1ccc(S(=O)(=O)N2CCN(CCNS(=O)(=O)c3ccc(C)cc3)CC2)cc1	x	-1	-5	-9	-2
CCC(CC)c1nnc(NC(=O)c2cccc(S(=O)(=O)N3CCOCC3)c2)s1	-1	-2	26*	0	1
SMILES	VLA-4 inh	MIN6 prolif	NRP1-CendR mod	APOBEC3G inh	A3A deaminase
CC(=O)NCCc1c[nH]c2ccc(OCc3ccccc3)cc12	17	-1	7	-4	-5
C[C@H](CO)N1C[C@H](C)[C@@H](CN(C)S(=O)(=O)c2cccs2)Oc2ccc(NS(=O)(=O)c3ccccc3)cc2CC1=O	-6	-2	1	-2	0
CCC(=O)c1c[nH]c(C(=O)N2CCN(c3ccccc3)CC2)c1	12	-2	10	-3	0
O=C1c2ccccc2C(=O)c2[nH]cnc21	-9	x	18*	x	x
COc1cccc(C(C(=O)NC(C)(C)C)N(C(=O)CCC(=O)Nc2cc(C)on2)C(C)C)c1OC (centres undefined)	7	3	7	-4	2
CCN1c2ccccc2-c2nc3ccccc3n2C1c1ccccn1 (centres undefined)	6	2	39*	0	2
Cc1ccc(-c2nn(-c3ccc(F)cc3)cc2C(=O)N(C)CC(=O)Nc2ccc(N3CCOCC3)cc2)cc1	1	-4	-4	-9	6
CCn1cc(/C=N\NC(=O)c2ccc3c(c2)c(C)c(C)n3Cc2ccccc2)c(C)n1	7	-1	-7	3	20
COc1ccc(N2CCN(C(=O)c3ccc(C)cc3)CC2)c([N+](=O)[O-])c1	-12	-2	19	-1	-1
O=C(O)c1ccc(NC2=C/C(=N/S(=O)(=O)c3cccs3)c3ccccc3C2=O)cc1	x	x	42*	x	x
COc1ccc(S(=O)(=O)Nc2cc3[nH]c(=O)oc3cc2C)cc1	9	0	-1	-3	0
Cc1ccc(S(=O)(=O)Oc2ccc(N3C(=O)C4C5CCC(C5)C4C3=O)cc2)cc1 (centres undefined)	8	-3	24*	36	2
COCCN(C(=O)c1ccc(C)c(S(=O)(=O)N2CCOCC2)c1)c1c(N)n(CC(C)C)c(=O)[nH]c1=O	x	x	29*	x	x
Cc1cc(NC(=S)Nc2cccc3ccccc23)n[nH]1	9	-1	-1	-5	-2
COC(=O)CNc1ccc2c(c1)OCO2	8	-1	25*	7	4
CN(C)c1ccc(CC2C(=O)Nc3ccccc32)cc1 (centres undefined)	-1	0	22	45*	-5
COC(=O)Nc1ccc(S(=O)(=O)N2CCCC(C(=O)NCC3CCCO3)C2)cc1 (centres undefined)	20	-3	-40	-8	-3
CCNC(=O)C(=O)NCC1OCCCN1S(=O)(=O)c1ccc(F)cc1C (centres undefined)	-7	0	4	-6	-3
C#CCOCCOCCOCCNc1nc(N2CCN(C(=O)[C@H](CCCCN)n3cc(CN)nn3)CC2)nc(N2CCN(C(=O)[C@H](CCCCN)n3cc(CN)nn3)CC2)n1	-1	2	32*	-10	-2
COc1ccc(OC)c(N(CC(=O)NCCSCc2ccco2)S(=O)(=O)c2ccc(OC)c(OC)c2)c1	5	1	5	-6	0
O=C(Nc1ccccc1N1CCOCC1)[C@@H]1O[C@H](CO)[C@H](O)[C@H](O)[C@H]1O	x	x	32*	x	x
Cc1cc(NC(=O)CCC(=O)NNC(=O)c2ccc(C(C)(C)C)cc2)no1	16	-2	36*	-4	-4
O=C1C(C=NCc2ccccn2)=C(O)c2ccccc21	-10	-3	-6	0	4
CCn1c(=O)c(=O)n(CC)c2cc(S(=O)(=O)Nc3cc(C)ccc3C)ccc21	1	-3	8	-4	-3
COc1ccc2c(c1OC)C(=O)N1C2SC(C)(C)[C@H]1C(=O)NCC(C)C (some centres undefined)	2	0	1	-5	-1
SMILES	VLA-4 inh	MIN6 prolif	NRP1-CendR mod	APOBEC3G inh	A3A deaminase
CC(Sc1nnc(-c2ccco2)n1N)C(=O)NCc1ccc2c(c1)OCO2 (centres undefined)	x	-2	7	-4	-2
CC1(C(=O)NS(=O)(=O)c2ccccc2Cl)CCN1C(=O)CC1CC1 (centres undefined)	x	x	28*	x	x
CCN(CC)S(=O)(=O)c1ccc(OC)c(NC(=O)c2cccs2)c1	18	-2	25*	-9	-1
CCOC(=O)c1[nH]c(C)c(C(=O)NCC2CCCO2)c1C (centres undefined)	9	0	22*	-6	3
COc1ccc(-c2csc(N3CCC(c4ccccc4)CC3)n2)cc1	14	-5	2	-2	-1
O=C(Cn1c(NCCCCl)nc2ccccc21)c1ccccc1	12	-2	31*	-5	4

From PubChem BioAssay
